This passage reports binding signal results from PMC7862700, “An all-to-all approach to the identification of sequence-specific readers for epigenetic DNA modifications on cytosine”.

Common to all, as to test: DAPPL (digital affinity profiling via proximity ligation, sequencing); 10 mM Tris-HCl pH 7.5, 50 mM NaCl, 1 mM DTT, 4% glycerol, room temperature, 30 min; GST-TFs on glutathione beads, 16-mer random dsDNA library, 0.1% formaldehyde crosslink after washing; high values mean tight binding
Assay [1] deals with T1, FEV (Homo sapiens, UniProt Q99581 1-238).
T1 sequence: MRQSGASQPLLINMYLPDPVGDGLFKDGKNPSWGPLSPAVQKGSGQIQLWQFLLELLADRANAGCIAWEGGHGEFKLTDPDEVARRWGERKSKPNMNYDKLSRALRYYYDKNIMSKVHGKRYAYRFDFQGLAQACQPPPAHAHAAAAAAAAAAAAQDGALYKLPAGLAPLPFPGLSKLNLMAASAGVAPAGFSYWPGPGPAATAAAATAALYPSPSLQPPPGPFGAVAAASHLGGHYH
Particulars: protein: recombinant; tags: N-terminal GST; dsDNA, one strand shown. Summed up: (§1)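 Human transcription factors were made in yeast as GST fusions, captured on glutathione beads and barcoded with DNA. With a tag-only sample included, the pool was incubated with 200 nmole of a random double-stranded 16-mer DNA library in Tris/NaCl/DTT/glycerol buffer at room temperature for 30 min, then crosslinked with 0.1% formaldehyde after washing, ligated by proximity, amplified and sequenced. For binding signal, each hexamer's read frequency for a factor is divided by its frequency for the tag-only sample.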

Assay [2] deals with ETV5 (Homo sapiens, UniProt P41161 1-510). As to conditions: protein: recombinant; tags: N-terminal GST; dsDNA, one strand shown. Summed up:
as §1

Assay [3] deals with HSF1 (Homo sapiens, UniProt Q00613 1-529). As to conditions: protein: recombinant; tags: N-terminal GST; chain copies: 3; dsDNA, one strand shown. An outline of the steps:
as §1

Assay [4] concerns the target T2, SPIC (Homo sapiens, UniProt Q8N5J4 1-248).
T2 sequence: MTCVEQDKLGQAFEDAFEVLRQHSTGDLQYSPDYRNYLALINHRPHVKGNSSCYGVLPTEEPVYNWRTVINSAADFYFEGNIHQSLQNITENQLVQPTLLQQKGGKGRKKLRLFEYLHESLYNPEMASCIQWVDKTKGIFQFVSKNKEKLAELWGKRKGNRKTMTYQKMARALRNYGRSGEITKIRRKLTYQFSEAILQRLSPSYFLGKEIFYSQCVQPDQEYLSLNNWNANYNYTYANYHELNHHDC
As to conditions: protein: recombinant; tags: N-terminal GST; dsDNA, one strand shown. An outline of the steps: as §1

The target of assay [5] is ELF4 (Homo sapiens, UniProt Q99607 1-663). As to conditions: protein: recombinant; tags: N-terminal GST; dsDNA, one strand shown. An outline of the steps: as §1
Assay [6] concerns the target T3, ELK4 (Homo sapiens, UniProt P28324-2 1-405).
T3 sequence: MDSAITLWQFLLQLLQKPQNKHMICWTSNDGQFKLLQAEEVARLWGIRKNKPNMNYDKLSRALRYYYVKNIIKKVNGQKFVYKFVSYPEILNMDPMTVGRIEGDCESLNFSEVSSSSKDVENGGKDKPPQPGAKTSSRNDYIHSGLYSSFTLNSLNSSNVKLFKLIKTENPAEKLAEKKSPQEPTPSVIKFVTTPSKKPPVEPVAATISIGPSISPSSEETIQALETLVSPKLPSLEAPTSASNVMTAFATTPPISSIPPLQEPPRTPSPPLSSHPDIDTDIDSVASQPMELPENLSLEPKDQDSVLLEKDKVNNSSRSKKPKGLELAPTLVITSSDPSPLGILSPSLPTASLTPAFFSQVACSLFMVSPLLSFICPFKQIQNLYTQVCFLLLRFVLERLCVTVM
As to conditions: protein: recombinant; tags: N-terminal GST; dsDNA, one strand shown. Summed up: as §1

Assay [7] concerns the target T4, ETV2 (Homo sapiens, UniProt O00321 1-342).
T4 sequence: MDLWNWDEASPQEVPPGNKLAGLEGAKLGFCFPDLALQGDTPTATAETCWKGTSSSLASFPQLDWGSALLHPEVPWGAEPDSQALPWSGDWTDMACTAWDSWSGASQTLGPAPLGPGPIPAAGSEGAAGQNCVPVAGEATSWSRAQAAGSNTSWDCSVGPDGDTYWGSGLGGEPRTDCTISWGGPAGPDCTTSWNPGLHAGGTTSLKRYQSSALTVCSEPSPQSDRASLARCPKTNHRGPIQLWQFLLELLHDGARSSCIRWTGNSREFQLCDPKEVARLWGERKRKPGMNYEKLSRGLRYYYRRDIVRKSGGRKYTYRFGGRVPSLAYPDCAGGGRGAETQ
Particulars: protein: recombinant; tags: N-terminal GST; dsDNA, one strand shown. Summed up:
as §1

The target of assay [8] is T5, ELF3 (Homo sapiens, UniProt P78545 1-371).
T5 sequence: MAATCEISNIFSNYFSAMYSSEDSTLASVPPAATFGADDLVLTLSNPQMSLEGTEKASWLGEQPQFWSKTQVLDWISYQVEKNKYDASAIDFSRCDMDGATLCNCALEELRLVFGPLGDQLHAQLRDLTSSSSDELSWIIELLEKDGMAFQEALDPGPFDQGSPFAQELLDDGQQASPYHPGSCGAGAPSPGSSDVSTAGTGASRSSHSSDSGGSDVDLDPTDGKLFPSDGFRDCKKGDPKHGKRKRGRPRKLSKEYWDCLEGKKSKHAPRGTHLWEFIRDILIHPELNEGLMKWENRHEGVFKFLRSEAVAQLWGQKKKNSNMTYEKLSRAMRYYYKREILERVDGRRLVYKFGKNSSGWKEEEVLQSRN
Particulars: protein: recombinant; tags: N-terminal GST; dsDNA, one strand shown. An outline of the steps: as §1

Assay [9] deals with CRX (Homo sapiens, UniProt O43186 1-299). Particulars: protein: recombinant; tags: N-terminal GST; dsDNA, one strand shown. Summed up:
as §1

In assay [10] the target is ETV1 (Homo sapiens, UniProt P50549 1-477). As to conditions: protein: recombinant; tags: N-terminal GST; dsDNA, one strand shown. Summed up: as §1
The target of assay [11] is T6, ERF (Homo sapiens, UniProt P50548 1-548).
T6 sequence: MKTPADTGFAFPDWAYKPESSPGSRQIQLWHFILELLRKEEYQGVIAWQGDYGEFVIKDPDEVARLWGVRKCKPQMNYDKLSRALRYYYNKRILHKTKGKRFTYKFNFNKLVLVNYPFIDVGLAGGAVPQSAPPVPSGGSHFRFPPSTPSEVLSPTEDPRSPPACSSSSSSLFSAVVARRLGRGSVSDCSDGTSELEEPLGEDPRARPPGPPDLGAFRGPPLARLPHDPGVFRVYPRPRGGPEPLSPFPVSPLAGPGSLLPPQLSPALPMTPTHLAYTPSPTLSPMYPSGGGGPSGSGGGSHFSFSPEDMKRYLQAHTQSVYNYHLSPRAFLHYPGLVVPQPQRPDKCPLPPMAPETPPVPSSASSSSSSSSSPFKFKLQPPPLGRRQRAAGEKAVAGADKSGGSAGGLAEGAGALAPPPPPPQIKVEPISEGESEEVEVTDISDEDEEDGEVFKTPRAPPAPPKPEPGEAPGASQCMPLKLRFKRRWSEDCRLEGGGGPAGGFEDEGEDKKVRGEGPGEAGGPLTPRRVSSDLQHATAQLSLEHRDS
As to conditions: protein: recombinant; tags: N-terminal GST; dsDNA, one strand shown. Summed up: as §1

Assay [12] concerns the target T7, ETV3L (Homo sapiens, UniProt Q6ZN32 1-361).
T7 sequence: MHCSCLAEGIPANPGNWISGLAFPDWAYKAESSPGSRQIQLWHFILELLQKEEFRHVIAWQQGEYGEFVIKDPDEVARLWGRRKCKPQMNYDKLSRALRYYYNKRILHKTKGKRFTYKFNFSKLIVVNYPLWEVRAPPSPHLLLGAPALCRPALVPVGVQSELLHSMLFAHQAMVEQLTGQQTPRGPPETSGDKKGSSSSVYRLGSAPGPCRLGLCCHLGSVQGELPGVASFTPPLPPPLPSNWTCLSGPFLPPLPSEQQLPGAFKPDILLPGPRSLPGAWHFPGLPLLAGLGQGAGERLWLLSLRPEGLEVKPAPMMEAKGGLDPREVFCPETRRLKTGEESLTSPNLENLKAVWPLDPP
Particulars: protein: recombinant; tags: N-terminal GST; dsDNA, one strand shown. An outline of the steps:
as §1

The target in assay [13] is T8, ETS2 (Homo sapiens, UniProt P15036 1-469).
T8 sequence: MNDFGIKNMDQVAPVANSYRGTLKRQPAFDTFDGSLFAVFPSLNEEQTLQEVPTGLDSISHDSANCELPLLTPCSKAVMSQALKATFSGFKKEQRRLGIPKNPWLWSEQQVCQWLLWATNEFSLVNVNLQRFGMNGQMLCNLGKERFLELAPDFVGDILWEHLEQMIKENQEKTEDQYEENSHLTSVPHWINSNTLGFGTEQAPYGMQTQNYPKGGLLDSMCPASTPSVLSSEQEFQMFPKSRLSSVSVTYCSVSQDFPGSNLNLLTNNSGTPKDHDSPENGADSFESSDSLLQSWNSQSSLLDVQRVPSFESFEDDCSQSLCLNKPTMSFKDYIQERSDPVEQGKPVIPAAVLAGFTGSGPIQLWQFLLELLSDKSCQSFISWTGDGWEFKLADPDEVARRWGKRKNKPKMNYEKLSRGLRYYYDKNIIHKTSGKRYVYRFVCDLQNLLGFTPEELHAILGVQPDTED
As to conditions: protein: recombinant; tags: N-terminal GST; dsDNA, one strand shown. An outline of the steps: as §1

Assay [14] has as its target T9, SPDEF (Homo sapiens, UniProt O95238 1-335).
T9 sequence: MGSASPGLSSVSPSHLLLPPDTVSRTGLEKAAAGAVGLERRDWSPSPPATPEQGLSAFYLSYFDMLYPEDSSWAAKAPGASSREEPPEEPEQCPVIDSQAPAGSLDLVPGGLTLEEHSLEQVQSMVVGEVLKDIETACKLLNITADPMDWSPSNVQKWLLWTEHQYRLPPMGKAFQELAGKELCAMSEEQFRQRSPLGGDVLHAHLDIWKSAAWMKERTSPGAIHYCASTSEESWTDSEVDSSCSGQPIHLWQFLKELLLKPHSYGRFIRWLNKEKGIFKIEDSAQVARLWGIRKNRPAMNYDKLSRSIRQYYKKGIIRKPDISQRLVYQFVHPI
Particulars: protein: recombinant; tags: N-terminal GST; dsDNA, one strand shown. An outline of the steps:
as §1

Assay [15] has as its target T10, ETV7 (Homo sapiens, UniProt Q9Y603 1-341).
T10 sequence: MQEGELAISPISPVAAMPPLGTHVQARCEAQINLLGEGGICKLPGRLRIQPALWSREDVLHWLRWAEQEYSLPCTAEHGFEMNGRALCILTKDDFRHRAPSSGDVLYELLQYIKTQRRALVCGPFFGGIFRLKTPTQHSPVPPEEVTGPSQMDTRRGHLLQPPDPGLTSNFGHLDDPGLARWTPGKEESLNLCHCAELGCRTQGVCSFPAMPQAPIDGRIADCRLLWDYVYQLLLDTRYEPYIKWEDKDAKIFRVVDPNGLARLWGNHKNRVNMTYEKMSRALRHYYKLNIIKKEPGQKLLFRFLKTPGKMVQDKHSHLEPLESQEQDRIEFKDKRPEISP
Particulars: protein: recombinant; tags: N-terminal GST; dsDNA, one strand shown. An outline of the steps: as §1

Assay [16] deals with T11, ELF5 (Homo sapiens, UniProt Q9UKW6-2 1-255).
T11 sequence: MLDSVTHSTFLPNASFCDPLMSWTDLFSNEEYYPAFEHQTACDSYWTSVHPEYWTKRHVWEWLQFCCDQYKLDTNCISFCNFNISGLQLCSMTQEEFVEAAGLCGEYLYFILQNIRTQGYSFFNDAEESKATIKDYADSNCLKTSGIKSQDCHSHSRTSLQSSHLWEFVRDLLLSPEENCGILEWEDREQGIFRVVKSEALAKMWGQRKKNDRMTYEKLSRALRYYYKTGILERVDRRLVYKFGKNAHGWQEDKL
As to conditions: protein: recombinant; tags: N-terminal GST; dsDNA, one strand shown. Summed up: as §1

In assay [17] the target is T12, ETV3 (Homo sapiens, UniProt P41162-2 1-143).
T12 sequence: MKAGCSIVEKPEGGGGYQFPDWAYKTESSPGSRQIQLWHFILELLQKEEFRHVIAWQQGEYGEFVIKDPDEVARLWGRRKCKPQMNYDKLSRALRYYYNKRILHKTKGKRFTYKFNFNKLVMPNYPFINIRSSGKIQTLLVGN
Particulars: protein: recombinant; tags: N-terminal GST; dsDNA, one strand shown. An outline of the steps: as §1

In assay [18] the target is ETV6 (Homo sapiens, UniProt P41212 1-452). As to conditions: protein: recombinant; tags: N-terminal GST; dsDNA, one strand shown. An outline of the steps:
as §1

Sequence of CRX (O43186 whole entry): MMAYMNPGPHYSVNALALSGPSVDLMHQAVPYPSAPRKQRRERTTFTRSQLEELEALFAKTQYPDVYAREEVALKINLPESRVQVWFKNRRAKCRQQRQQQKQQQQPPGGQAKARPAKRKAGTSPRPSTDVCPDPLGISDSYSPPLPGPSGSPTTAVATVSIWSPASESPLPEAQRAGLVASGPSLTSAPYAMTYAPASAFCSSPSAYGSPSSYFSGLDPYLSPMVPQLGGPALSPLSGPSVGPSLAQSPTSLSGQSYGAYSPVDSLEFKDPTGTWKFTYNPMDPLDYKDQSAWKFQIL
Sequence of ELF4 (Q99607 whole entry): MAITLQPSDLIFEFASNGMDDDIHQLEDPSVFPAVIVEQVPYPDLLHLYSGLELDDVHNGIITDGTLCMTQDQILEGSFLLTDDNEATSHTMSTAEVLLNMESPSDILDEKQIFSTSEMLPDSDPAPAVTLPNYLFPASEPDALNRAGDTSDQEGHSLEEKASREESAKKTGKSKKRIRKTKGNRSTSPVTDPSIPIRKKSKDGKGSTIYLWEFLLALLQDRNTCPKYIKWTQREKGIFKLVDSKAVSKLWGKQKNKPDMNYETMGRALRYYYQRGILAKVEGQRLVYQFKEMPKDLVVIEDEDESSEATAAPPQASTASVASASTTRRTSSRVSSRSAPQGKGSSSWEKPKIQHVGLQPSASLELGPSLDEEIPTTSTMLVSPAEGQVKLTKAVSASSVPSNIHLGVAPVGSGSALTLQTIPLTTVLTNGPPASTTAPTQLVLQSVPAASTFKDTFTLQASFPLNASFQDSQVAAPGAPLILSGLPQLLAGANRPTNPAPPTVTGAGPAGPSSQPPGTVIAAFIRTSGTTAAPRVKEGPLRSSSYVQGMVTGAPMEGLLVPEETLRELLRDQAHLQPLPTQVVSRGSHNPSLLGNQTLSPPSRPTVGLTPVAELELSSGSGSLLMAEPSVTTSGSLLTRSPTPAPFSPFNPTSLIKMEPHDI
Sequence of ETV6 (P41212 whole entry): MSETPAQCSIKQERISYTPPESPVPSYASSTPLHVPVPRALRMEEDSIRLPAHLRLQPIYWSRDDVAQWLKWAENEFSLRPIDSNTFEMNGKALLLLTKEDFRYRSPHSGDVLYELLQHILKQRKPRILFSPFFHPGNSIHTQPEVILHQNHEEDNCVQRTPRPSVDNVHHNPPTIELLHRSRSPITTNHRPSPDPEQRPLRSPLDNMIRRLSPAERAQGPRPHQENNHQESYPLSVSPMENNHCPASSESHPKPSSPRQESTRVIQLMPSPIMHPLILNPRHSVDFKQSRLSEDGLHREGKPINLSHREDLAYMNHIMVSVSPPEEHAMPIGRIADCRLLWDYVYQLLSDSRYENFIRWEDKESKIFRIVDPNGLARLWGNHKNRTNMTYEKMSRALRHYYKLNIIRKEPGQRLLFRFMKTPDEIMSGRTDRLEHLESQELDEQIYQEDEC
Sequence of ETV5 (P41161 whole entry): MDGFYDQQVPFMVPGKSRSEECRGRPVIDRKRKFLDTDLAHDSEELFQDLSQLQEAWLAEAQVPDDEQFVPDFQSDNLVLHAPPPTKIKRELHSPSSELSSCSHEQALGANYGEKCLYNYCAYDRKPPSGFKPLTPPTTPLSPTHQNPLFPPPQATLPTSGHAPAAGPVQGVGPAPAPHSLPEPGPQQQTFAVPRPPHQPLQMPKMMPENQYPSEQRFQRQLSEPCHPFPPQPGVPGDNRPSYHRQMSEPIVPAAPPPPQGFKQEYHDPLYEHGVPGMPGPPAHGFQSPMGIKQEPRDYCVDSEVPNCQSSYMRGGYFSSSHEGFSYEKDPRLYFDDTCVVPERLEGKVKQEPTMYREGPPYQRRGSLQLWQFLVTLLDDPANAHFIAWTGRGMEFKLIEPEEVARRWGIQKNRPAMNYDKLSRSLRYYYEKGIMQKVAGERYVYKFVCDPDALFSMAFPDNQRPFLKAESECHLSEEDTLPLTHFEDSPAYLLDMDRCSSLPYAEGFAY
Sequence of HSF1 (Q00613 whole entry): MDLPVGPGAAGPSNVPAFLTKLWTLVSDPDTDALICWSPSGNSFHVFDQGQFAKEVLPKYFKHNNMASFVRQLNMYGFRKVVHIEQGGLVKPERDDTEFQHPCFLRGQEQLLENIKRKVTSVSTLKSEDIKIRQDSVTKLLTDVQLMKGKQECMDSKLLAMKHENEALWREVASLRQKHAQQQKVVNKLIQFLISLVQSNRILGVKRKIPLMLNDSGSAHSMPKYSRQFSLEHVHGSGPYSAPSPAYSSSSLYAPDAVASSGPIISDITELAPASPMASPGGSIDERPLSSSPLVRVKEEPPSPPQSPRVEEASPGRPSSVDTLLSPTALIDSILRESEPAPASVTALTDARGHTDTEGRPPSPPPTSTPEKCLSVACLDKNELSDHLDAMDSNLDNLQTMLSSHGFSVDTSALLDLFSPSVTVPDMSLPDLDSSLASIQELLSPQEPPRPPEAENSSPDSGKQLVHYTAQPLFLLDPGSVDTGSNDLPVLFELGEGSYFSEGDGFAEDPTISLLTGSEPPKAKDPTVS
Sequence of ETV1 (P50549 whole entry): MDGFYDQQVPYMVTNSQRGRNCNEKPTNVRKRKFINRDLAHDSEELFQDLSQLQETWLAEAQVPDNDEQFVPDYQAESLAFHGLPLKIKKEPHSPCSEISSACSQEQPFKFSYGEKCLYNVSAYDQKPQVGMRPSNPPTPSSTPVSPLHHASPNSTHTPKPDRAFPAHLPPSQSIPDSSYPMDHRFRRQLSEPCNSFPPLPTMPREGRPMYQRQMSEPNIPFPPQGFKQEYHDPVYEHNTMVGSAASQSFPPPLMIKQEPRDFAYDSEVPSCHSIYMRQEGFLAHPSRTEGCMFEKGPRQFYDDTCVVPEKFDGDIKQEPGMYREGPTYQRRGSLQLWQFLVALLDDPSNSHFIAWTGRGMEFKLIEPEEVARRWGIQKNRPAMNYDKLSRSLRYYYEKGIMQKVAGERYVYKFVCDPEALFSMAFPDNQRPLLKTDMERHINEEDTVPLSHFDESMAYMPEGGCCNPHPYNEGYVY

Regarding CTGTAT, the binding signal in assay [1] was 1.34 fold enrichment (6-mer frequency, TF over GST control); in [2], 1.35 fold enrichment (6-mer frequency, TF over GST control); in assay [3], 1.18 fold enrichment (6-mer frequency, TF over GST control); in [4] it was 1.51 fold enrichment (6-mer frequency, TF over GST control); in assay [5], 1.22 fold enrichment (6-mer frequency, TF over GST control); in assay [6] it was 1.29 fold enrichment (6-mer frequency, TF over GST control). The binding signal was 1.25 fold enrichment (6-mer frequency, TF over GST control) in [7]; 1.13 fold enrichment (6-mer frequency, TF over GST control) in [8]; 1.17 fold enrichment (6-mer frequency, TF over GST control) in [9]; 1.39 fold enrichment (6-mer frequency, TF over GST control) in assay [10]; 1.29 fold enrichment (6-mer frequency, TF over GST control) in assay [11]; 1.24 fold enrichment (6-mer frequency, TF over GST control) in [12]. The binding signal in assay [13] is 1.22 fold enrichment (6-mer frequency, TF over GST control); in assay [14], 1.44 fold enrichment (6-mer frequency, TF over GST control); in [15] it was 1.25 fold enrichment (6-mer frequency, TF over GST control); in assay [16], 1.34 fold enrichment (6-mer frequency, TF over GST control); in assay [17] it was 1.32 fold enrichment (6-mer frequency, TF over GST control); in [18], 1.31 fold enrichment (6-mer frequency, TF over GST control).
